An excerpt weighted towards active compounds, which were near 21% of everything screened.
Shiga inhibitor = Shiga toxin inhibition. actives 9.2% (n = 290,000). AID 2315. inhibition, % at 38.7 µM. Vero cells, Shiga toxin protein synthesis inhibition reporter; in the data active = inhibition mostly above about 28%, no sharp cut-off; inactive = mostly below about 43%; note: 0% is about no effect
NS1 inh = inhibitors of influenza NS1 protein function; Potency, µM (highest dose often 46.1 µM), for the others: top-dose activity, positive = more growth; actives 0.4% (n = 270,000); AID 2326; calls by dose curve; note: potency is the fitted concentration of half-maximal effect; actives are rising curves; nearly all actives have a fitted effect of over 50% in size
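Compounds were scored for reversing the slow growth caused by influenza A NS1 in S. cerevisiae, measured by optical density at 600 nm. Assay medium contained 2% galactose at pH 6.0; NS1-free yeast of the same strain were the positive control.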
Pf growth 48h = inhibits P. falciparum growth in the first generation, 48 h; P. falciparum luciferase growth in erythrocytes, 48 h; Potency, µM (highest dose often 28.7 µM), for inactives: at the top dose activity change, negative = inhibition, usual class: inhibitors; actives 5.9% (n = 310,000); note: potency is the fitted concentration of half-maximal effect; % is set by controls: 0 for no effect and ±100 for the full control effect
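Read-out is firefly luciferase luminescence from an integrated reporter in P. falciparum, so falling signal marks reduced parasite growth. Infected erythrocytes were at 2% hematocrit and 0.1% parasitemia (final) in Albumax-supplemented RPMI 1640.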
Cycloheximide cs = counter-screen hit for Shiga toxin inhibitors, cycloheximide. cell reporter, cycloheximide protein synthesis inhibition counterscreen. max response, %. actives 12% (n = 300,000). AID 2314; in the data active = max response mostly above about 13%, no sharp cut-off; inactive = mostly below about 14%; note: read at 38.3 µM for the half of the compounds with a filed dose; 0% is about no effect
Pf growth 96h = inhibits malaria parasite growth, 96 h. P. falciparum luciferase reporter growth, 96 h. Potency, µM (doses to about 28.7 µM), for the others: at the top dose activity change, negative = inhibition, usual class: inhibitors. actives 6.9% (n = 320,000); note: potency is the fitted concentration of half-maximal effect; % is set by controls: 0 for no effect and ±100 for the full control effect
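Erythrocytes infected with luciferase-expressing P. falciparum were dispensed at 2% hematocrit and 0.05% parasitemia (final), then incubated with compounds 96 hours at 37 C in 5% CO2. Luminescence after detection reagent addition reported growth.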
Active calls of the source: *; i = inactive; ? = inconclusive; . = no result shown; + = active, no number; ! = not confirmed by another sample; [ ] = remark or other dose. Unless noted, calls come from the whole dose curve; as a rule, active = well fitted inhibition curve with a large enough effect; inconclusive = small, poorly fitted or top-dose-only effect, or another doubt; inactive = no such curve, though single readings can be large or run the other way.

SMILES | Shiga inhibitor | NS1 inh | Pf growth 48h | Cycloheximide cs | Pf growth 96h
CC1(C)Cc2nc3sc(C(=O)NCCCO)c(N)c3cc2CS1 | 25.6 | 5.4% | 29.8% | 30.5* | 1.2%
CCOc1ccc(/C=N/NC(=O)c2ccc(Cn3cc(Br)cn3)o2)cc1 | + | -9.5% | -1.4% | 28.0* | 53.3%
Cc1ncc(C[n+]2ccc(C)c(C)c2)c(N)n1 | . | . | ? | . | -2.3%
COC(=O)c1sccc1-n1cccc1C(=O)C(=O)Nc1ccc(F)cc1 | 0.8 | -2.5% | -11.6% | 10.6 | -4.7%
CC(OC(=O)c1ncc(Cl)c(Cl)c1Cl)C(=O)NC1(C#N)CCCCC1 (stereo unspecified) | . | . | 61.1% | . | 49.4%
O=C(Nc1ccc(N2CCOCC2)nc1)c1ccccc1Cl | 27.7 | -2.8% | 134.9% | 28.8* | 39.5%
O=C(CSc1cn[nH]n1)Nc1cccc(C(F)(F)F)c1 | -1.2 | -3.1% | ? | -3.9 | -8.4%
Nc1ccc(-c2nc3nc(N)nc(N)c3nc2-c2ccc(N)cc2)cc1 | -2.6 | 2.2% | 10.4µM* | 1.1 | ?
O=C(COc1ccc(Cl)cc1Cl)c1ccc[nH]1 | 57.1* | -4.7% | 37.8% | 30.7* | 171.6%
O=C(N=Nc1c(O)[nH]c2ccccc12)c1cc(NS(=O)(=O)c2cccs2)cc(NS(=O)(=O)c2cccs2)c1 | -6.7 | . | ? | -6.9 | ?
Cc1cc(C)cc(C(=O)NCC(=O)OCC(=O)c2cc(C)n(CC(F)(F)F)c2C)c1 | -10.8 | -2.3% | -13.8% | -4.1 | 11.5%
Cc1cc(C)nc(N2CCC(C(=O)Nc3ccc4c(c3)CCC4)CC2)n1 | -8.0 | -0.2% | 15.9% | -0.7 | 11.7µM*
COc1ccccc1N(CC(=O)NCCSCc1ccc(Cl)cc1)S(C)(=O)=O | -5.6 | -5.4% | -15.2%[0.00184 µM] | -9.6 | ?
C=CCOC(=O)c1ccc(N2CCN(c3ccccc3)CC2)nc1 | 34.2 | -1.3% | 2.5% | 20.1* | -14.8%
CCCCNC(=O)c1sc2ncnc(N3CCc4ccccc4C3)c2c1C | -16.2 | -3.6% | ? | -4.5 | 14.7µM*
COc1ccc(C(C#N)(CCC#N)CCC#N)cc1OC | -0.7 | -0.4% | 15.9% | -4.8 | .
O=C(Nc1cc(S(=O)(=O)N2CCOCC2)ccc1N1CCOCC1)C1CCCO1 (stereo unspecified) | -19.1 | -2.1% | 3.6% | -2.5 | -16.5%
COC(=O)c1ccc2nc(-c3ccc4c(c3)OCO4)cn2c1 | 68.8* | 0.1% | 109.6% | 39.8* | 205.2%
COc1cc(/C=C(/C#N)c2nc3ccccc3[nH]2)ccc1OC(=O)c1ccco1 | 81.6* | 6.8% | 30.2% | 27.6* | 23.9%
N/C(=N\OC(=O)CCCOc1ccccc1)c1cccc(Br)c1 | -0.6 | -5.3% | -10.6% | -2.8 | 43.9%
COc1cccc(-c2cc(C(=O)NCC3CCCO3)c3cc(C)cc(C)c3n2)c1 (stereo unspecified) | 14.5 | -2.2% | ? | 11.8* | ?
Cc1cccc(NC(=S)NC(C)C(c2cccs2)N2CCN(C)CC2)c1C (stereo unspecified) | 41.7 | -7.8% | ? | 0.3 | ?
Cc1ccc(C(=O)OCC(=O)Nc2cc(C(C)(C)C)nn2-c2ccccc2)c(O)c1 | . | . | ? | . | 6.0%
CCC(C)(C)NC(=O)CN(Cc1ccc2c(c1)OCO2)C(=O)CCC(=O)Nc1cc(C)ccn1 | -12.4 | -5.9% | -14.6% | -6.7 | 4.3%
COc1ccc(N(CC(=O)NN=C2CCCC2)S(=O)(=O)c2ccccc2)cc1 | 3.0 | 22.5% | 44.3% | -2.0 | 30.8%
SMILES | Shiga inhibitor | NS1 inh | Pf growth 48h | Cycloheximide cs | Pf growth 96h
O=C(COc1c(Br)cc(Br)cc1Br)N/N=C/c1ccco1 | -2.0 | 7.5% | -9.7% | -2.1 | ?
COc1ccc(N(CC(=O)N2CCN(Cc3ccccc3)CC2)S(C)(=O)=O)cc1OC | -2.4 | 18.8% | 6.3% | -2.6 | 18.0%
CCOc1cc2c(cc1OCC)C(c1cc(OC)c(O)c(OC)c1)NCC2 (stereo unspecified) | . | 3.3% | . | . | .
COc1cccc(CN2CC(C(=O)NCCN3CCOCC3)CCC2=O)c1 (stereo unspecified) | 2.5 | 0.2% | 4.3% | 1.6 | 14.7µM*
Cc1sc(NC(=S)NC(=O)CCc2ccccc2)c(C(N)=O)c1C | 11.1 | 1.9% | 23.9% | -1.3 | 48.5%
O=C(N/N=C/c1cccc(O)c1)c1ccc(COc2ccc3c(c2)CCC3)o1 | 56.9* | -4.7% | . | 34.8* | -24.0%
CCN(CC)CCn1c(NC(=O)c2ccc(Cl)cc2)nc2ccccc21 | 19.6 | 3.4% | . | 18.7* | 3.7µM*
COc1cccc(CN2CC(C(=O)N(C)Cc3nc4ccc(F)cc4[nH]3)CCC2=O)c1 (stereo unspecified) | -2.5 | 4.1% | -0.3% | -1.9 | -17.0%
NS(=O)(=O)c1nn2cc(-c3ccccc3)nc2s1 | 59.3* | . | . | 19.2* | .
COc1ccc(/C=N/OCC(=O)N(Cc2ccc(OC)cc2)c2ccccc2C(=O)O)cc1 | -10.8 | -0.4% | 3.3% | 1.0 | 5.2%
COc1ccccc1C(=O)Nc1ccc(NC(=O)C2CCCCC2)nc1 | 21.6 | 12.4% | ? | 9.1 | 124.0%
COc1ccc(CNC(=O)c2cc(C)nn2-c2ccccc2)cc1 | 10.7 | 3.5% | 12.4% | -1.2 | 3.4%
COc1ccc(CNC(=O)c2nnn(-c3cccc(C(F)(F)F)c3)c2N)cc1 | -6.8 | . | -13.6% | -2.8 | ?
COc1ccc(-c2c(-c3ccccc3OC)oc3ccccc23)cc1F | . | . | 2.94µM* | . | 2.62µM*
O=C1c2ccccc2C(=O)N1CCCCN(C(=O)c1cc([N+](=O)[O-])ccc1Cl)c1ccc(Cl)cc1 | -12.0 | 19.0% | ? | -2.0 | 1.5%
Cc1no[n+]([O-])c1COc1ccc(/C=N/n2nnnc2N)cc1 | 25.0 | -17.5% | -29.3% | -3.5 | 11.7µM*
CCN(CC)S(=O)(=O)c1cc(-c2nnc(-c3ccc(Br)cc3)o2)ccc1Br | 8.3 | 4.8% | -5.9% | -2.2 | -0.8%
N#Cc1cc(-c2ccccc2)cn(Cc2c(Cl)cccc2Cl)c1=O | -7.6 | -2.6% | ? | 0.5 | 1.65µM*
CC1(C)Cc2c(ccc3ccccc23)C(NNC(=O)c2cccnc2)=N1 | -12.1 | 12.9% | -3.1% | -3.1 | 7.5%
C/C(CC(=O)NCc1ccco1)=N\NC(=O)COc1ccc(Cl)cc1Cl | -6.9 | -3.4% | 17.9% | -2.5 | 24.9%
CCc1ccc(-c2cc(C)no2)cc1S(=O)(=O)Nc1cccc(CN2CCCC2)c1 | -2.1 | 6.8% | 9.28µM* | 1.6 | -32.2%
COc1ccc2c(CSc3nc4nc(C)cc(C)n4n3)cc(=O)oc2c1 | 2.5 | -5.8% | 13.1µM* | 1.0 | 7.7%
Cc1ccc(NC(=O)C2=NNC(=O)CC2)cc1F | 59.9* | -2.7% | 94.8% | 34.9* | 53.7%
Cc1ccsc1/C=N/NC(=O)c1nnn(-c2nonc2N)c1-c1ccc2c(c1)OCO2 | -5.1 | 1.8% | 3.29µM* | -2.9 | 0.131µM*
O=C(Nc1nc(-c2ccc(Cl)cc2)cs1)C1CCCO1 (stereo unspecified) | 90.8* | . | 82.1% | 36.1* | 139.2%
SMILES | Shiga inhibitor | NS1 inh | Pf growth 48h | Cycloheximide cs | Pf growth 96h
O=C(NNC1=NCCC1)C1CC1 | -20.2 | . | 3.8% | -5.1 | 13.9%
Cn1c(SCc2cccc(F)c2)nnc1-c1cnccn1 | 63.8* | -4.4% | 18.8% | 28.6* | -0.3%
CCN(Cc1ccc(C#CCCO)cc1)CC1CCCN(CCc2cccc(F)c2)C1 (stereo unspecified) | -15.0 | 2.4% | 4.65µM* | 4.8 | -22.0%
O=c1c2ccccc2[nH]c2ccccc12 | 2.8 | -23.7% | 1.65µM* | 0.5 | 1.47µM*
C/C(=N\NC(N)=O)c1ccccc1Cl | 1.5 | -1.9% | -7.2% | -2.1 | 4.1%
Cc1nc2scc(-c3ccccc3)c2c(=O)n1/N=C/c1ccco1 | -9.1 | -5.1% | 2.3% | -2.3 | 3.2%
[N-]=[N+]=CC(=O)C(c1ccccc1)(c1ccccc1)c1ccccc1 | 4.6 | ? | ? | -2.3 | ?

Assay outcomes from PubChem.
